# Test results from PMC7862700, “An all-to-all approach to the identification of sequence-specific readers for epigenetic DNA modifications on cytosine”.
# Assays:
# Assay in all cases: DAPPL (digital affinity profiling via proximity ligation, sequencing); 10 mM Tris-HCl pH 7.5, 50 mM NaCl, 1 mM DTT, 4% glycerol, room temperature, 30 min; GST-TFs on glutathione beads, 16-mer random dsDNA library, 0.1% formaldehyde crosslink after washing; high values mean tight binding
# FLI1 = target: T1, FLI1 (Homo sapiens, UniProt Q01543 1-452); settings: protein: recombinant; tags: N-terminal GST; dsDNA, one strand shown
# T1 sequence: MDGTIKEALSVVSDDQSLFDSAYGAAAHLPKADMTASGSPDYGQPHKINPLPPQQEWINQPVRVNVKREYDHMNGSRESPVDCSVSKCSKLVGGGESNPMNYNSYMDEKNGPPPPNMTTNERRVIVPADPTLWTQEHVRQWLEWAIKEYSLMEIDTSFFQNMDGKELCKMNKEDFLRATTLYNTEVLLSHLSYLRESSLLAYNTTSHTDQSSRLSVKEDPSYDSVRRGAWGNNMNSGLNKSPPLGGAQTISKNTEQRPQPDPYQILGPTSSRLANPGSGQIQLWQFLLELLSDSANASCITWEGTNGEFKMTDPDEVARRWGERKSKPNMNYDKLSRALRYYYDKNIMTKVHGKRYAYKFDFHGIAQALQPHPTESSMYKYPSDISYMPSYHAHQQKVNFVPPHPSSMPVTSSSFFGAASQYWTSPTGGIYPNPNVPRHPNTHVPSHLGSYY
# Summary of the method: (§1)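 Human transcription factors fused to GST were expressed in yeast, captured on glutathione beads, given DNA barcodes and pooled with a GST-only negative control. Pools were incubated with 200 nmole of a 16-mer random double-stranded DNA library in Tris/NaCl/DTT/glycerol buffer at room temperature for 30 min. They were then washed, crosslinked with 0.1% formaldehyde, proximity-ligated (BsaI/T4 ligase, 1 h, 37 °C), PCR-amplified and sequenced on an Illumina NextSeq500. Binding signal is each 6-mer's read frequency for a factor divided by its frequency for the GST control.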
# ELK1 = target: T2, ELK1 (Homo sapiens, UniProt P19419 1-428); settings: protein: recombinant; tags: N-terminal GST; dsDNA, one strand shown
# T2 sequence: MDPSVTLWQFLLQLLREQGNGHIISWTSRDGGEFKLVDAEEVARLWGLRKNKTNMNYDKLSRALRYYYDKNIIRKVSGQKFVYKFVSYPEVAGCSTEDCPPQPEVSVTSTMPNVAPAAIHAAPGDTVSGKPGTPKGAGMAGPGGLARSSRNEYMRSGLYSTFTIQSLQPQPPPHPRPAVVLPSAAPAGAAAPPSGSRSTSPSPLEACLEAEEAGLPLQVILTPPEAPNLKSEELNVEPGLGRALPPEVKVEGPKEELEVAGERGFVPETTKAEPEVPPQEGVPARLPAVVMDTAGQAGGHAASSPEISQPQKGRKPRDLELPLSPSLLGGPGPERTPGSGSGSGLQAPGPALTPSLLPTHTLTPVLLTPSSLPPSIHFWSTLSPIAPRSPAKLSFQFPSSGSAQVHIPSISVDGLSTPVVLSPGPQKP
# Summary of the method: as §1
# GABPA = target: T3, GABPA (Homo sapiens, UniProt Q06546 1-454); settings: protein: recombinant; tags: N-terminal GST; dsDNA, one strand shown
# T3 sequence: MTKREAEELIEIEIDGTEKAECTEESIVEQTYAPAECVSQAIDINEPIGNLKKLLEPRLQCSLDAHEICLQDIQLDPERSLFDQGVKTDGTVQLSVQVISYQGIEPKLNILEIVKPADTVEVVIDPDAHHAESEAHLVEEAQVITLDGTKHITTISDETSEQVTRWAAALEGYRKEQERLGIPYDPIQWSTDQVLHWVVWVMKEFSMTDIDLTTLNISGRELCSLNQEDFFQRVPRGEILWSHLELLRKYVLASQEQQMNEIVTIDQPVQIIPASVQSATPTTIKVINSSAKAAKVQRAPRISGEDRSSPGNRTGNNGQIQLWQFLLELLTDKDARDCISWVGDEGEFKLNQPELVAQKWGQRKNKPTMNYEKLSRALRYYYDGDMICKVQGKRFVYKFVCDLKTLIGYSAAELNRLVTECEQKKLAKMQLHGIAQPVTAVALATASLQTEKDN
# Summary of the method: as §1
# ERG = target: T4, ERG (Homo sapiens, UniProt P11308 1-479); settings: protein: recombinant; tags: N-terminal GST; dsDNA, one strand shown
# T4 sequence: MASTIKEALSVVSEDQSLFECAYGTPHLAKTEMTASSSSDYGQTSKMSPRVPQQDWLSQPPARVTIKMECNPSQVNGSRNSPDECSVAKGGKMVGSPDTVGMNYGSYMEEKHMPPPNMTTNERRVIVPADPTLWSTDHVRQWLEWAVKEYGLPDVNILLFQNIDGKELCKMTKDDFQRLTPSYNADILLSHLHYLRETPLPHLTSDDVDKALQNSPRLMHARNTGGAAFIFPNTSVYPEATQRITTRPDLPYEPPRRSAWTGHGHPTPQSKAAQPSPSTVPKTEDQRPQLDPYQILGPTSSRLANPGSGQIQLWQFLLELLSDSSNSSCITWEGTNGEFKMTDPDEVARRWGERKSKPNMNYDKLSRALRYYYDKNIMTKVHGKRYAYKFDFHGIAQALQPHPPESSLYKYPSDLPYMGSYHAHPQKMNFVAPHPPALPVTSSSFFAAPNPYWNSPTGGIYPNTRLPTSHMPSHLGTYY
# Summary of the method: as §1
# ELF1 = ELF1 (Homo sapiens, UniProt P32519 1-619); settings: protein: recombinant; tags: N-terminal GST; dsDNA, one strand shown
# Summary of the method: as §1
# EHF = target: T5, EHF (Homo sapiens, UniProt Q9NZC4 1-300); settings: protein: recombinant; tags: N-terminal GST; dsDNA, one strand shown
# T5 sequence: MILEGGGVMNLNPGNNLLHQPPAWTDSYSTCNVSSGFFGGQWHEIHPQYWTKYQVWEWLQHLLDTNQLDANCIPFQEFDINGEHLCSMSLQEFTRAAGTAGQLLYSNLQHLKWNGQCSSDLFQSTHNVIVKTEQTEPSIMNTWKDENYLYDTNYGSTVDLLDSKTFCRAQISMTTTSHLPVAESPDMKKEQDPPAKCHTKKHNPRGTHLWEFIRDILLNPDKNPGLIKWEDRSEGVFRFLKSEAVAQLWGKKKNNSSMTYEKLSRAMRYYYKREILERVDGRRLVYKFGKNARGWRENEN
# Summary of the method: as §1
# SPI1 = SPI1 (Homo sapiens, UniProt P17947 1-270); settings: protein: recombinant; tags: N-terminal GST; dsDNA, one strand shown
# Summary of the method: as §1
# SPIB = SPIB (Homo sapiens, UniProt Q01892 1-262); settings: protein: recombinant; tags: N-terminal GST; dsDNA, one strand shown
# Summary of the method: as §1
# ELK3 = target: T6, ELK3 (Homo sapiens, UniProt P41970 1-407); settings: protein: recombinant; tags: N-terminal GST; dsDNA, one strand shown
# T6 sequence: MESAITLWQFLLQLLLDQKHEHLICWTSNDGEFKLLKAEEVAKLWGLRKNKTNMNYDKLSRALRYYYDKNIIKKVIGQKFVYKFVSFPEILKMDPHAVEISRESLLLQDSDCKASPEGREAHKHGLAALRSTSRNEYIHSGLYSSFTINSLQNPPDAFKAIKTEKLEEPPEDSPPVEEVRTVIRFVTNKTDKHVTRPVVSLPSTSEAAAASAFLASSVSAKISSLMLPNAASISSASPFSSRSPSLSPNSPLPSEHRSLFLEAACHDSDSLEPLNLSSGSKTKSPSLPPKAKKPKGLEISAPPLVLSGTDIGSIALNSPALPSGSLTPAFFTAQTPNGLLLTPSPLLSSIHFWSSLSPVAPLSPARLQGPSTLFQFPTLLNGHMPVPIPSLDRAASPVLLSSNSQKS
# Summary of the method: as §1
# FEV = target: T7, FEV (Homo sapiens, UniProt Q99581 1-238); settings: protein: recombinant; tags: N-terminal GST; dsDNA, one strand shown
# T7 sequence: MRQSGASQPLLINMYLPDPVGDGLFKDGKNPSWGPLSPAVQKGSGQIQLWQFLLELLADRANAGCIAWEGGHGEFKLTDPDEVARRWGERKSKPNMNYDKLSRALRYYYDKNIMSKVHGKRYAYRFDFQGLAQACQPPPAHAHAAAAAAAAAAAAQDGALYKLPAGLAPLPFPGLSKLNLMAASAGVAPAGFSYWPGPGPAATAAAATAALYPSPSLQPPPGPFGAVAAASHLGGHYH
# Summary of the method: as §1
# ETV5 = ETV5 (Homo sapiens, UniProt P41161 1-510); settings: protein: recombinant; tags: N-terminal GST; dsDNA, one strand shown
# Summary of the method: as §1
# HSF1 = HSF1 (Homo sapiens, UniProt Q00613 1-529); settings: protein: recombinant; tags: N-terminal GST; chain copies: 3; dsDNA, one strand shown
# Summary of the method: as §1
# SPIC = target: T8, SPIC (Homo sapiens, UniProt Q8N5J4 1-248); settings: protein: recombinant; tags: N-terminal GST; dsDNA, one strand shown
# T8 sequence: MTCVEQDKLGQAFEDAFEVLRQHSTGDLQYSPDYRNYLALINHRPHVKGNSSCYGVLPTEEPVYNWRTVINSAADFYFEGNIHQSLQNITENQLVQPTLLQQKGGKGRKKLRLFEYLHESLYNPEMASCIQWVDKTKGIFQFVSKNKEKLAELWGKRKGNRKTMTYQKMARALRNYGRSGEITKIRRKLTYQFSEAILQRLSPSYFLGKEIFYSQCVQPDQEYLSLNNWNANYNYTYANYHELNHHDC
# Summary of the method: as §1
# ELF4 = ELF4 (Homo sapiens, UniProt Q99607 1-663); settings: protein: recombinant; tags: N-terminal GST; dsDNA, one strand shown
# Summary of the method: as §1
# ELK4 = target: T9, ELK4 (Homo sapiens, UniProt P28324-2 1-405); settings: protein: recombinant; tags: N-terminal GST; dsDNA, one strand shown
# T9 sequence: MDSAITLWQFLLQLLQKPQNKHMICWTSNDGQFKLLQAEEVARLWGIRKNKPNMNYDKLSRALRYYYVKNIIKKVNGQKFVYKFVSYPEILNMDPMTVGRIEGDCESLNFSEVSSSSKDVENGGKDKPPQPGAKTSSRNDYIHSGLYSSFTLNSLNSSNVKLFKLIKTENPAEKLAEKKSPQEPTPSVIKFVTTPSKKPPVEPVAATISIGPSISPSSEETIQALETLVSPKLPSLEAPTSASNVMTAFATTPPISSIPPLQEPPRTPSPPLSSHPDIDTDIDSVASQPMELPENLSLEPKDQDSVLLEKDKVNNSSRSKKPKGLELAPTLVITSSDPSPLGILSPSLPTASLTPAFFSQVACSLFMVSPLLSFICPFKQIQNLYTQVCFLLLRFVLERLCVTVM
# Summary of the method: as §1
# ETV2 = target: T10, ETV2 (Homo sapiens, UniProt O00321 1-342); settings: protein: recombinant; tags: N-terminal GST; dsDNA, one strand shown
# T10 sequence: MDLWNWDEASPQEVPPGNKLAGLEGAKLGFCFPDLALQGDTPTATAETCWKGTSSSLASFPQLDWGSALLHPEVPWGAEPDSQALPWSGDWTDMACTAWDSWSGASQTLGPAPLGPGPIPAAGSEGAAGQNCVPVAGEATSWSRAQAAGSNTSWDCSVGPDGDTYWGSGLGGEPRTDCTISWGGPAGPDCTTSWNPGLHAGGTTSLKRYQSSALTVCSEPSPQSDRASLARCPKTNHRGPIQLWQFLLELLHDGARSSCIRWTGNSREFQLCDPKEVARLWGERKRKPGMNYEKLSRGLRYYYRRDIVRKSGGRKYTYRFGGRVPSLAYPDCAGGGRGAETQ
# Summary of the method: as §1
# ELF3 = target: T11, ELF3 (Homo sapiens, UniProt P78545 1-371); settings: protein: recombinant; tags: N-terminal GST; dsDNA, one strand shown
# T11 sequence: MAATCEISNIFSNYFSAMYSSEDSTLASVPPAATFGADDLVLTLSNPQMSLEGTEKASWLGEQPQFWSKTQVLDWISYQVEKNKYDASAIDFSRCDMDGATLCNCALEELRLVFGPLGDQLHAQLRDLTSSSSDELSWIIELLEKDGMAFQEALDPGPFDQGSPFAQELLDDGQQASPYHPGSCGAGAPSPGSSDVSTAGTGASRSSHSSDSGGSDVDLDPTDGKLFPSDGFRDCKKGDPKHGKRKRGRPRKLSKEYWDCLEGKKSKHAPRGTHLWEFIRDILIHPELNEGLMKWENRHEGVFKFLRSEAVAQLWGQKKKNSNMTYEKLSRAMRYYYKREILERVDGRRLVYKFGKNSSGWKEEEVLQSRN
# Summary of the method: as §1
# CRX = CRX (Homo sapiens, UniProt O43186 1-299); settings: protein: recombinant; tags: N-terminal GST; dsDNA, one strand shown
# Summary of the method: as §1
# ETV1 = ETV1 (Homo sapiens, UniProt P50549 1-477); settings: protein: recombinant; tags: N-terminal GST; dsDNA, one strand shown
# Summary of the method: as §1
# CRX, sequence (O43186 whole entry): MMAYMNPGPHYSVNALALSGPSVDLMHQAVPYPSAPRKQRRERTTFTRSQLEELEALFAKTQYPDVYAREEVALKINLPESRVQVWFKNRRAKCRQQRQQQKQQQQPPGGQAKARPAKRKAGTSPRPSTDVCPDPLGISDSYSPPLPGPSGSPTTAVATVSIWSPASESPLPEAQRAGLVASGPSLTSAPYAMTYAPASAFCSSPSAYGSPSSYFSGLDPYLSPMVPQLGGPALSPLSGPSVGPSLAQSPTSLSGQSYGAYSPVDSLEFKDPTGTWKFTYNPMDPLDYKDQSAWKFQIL
# ELF4, sequence (Q99607 whole entry): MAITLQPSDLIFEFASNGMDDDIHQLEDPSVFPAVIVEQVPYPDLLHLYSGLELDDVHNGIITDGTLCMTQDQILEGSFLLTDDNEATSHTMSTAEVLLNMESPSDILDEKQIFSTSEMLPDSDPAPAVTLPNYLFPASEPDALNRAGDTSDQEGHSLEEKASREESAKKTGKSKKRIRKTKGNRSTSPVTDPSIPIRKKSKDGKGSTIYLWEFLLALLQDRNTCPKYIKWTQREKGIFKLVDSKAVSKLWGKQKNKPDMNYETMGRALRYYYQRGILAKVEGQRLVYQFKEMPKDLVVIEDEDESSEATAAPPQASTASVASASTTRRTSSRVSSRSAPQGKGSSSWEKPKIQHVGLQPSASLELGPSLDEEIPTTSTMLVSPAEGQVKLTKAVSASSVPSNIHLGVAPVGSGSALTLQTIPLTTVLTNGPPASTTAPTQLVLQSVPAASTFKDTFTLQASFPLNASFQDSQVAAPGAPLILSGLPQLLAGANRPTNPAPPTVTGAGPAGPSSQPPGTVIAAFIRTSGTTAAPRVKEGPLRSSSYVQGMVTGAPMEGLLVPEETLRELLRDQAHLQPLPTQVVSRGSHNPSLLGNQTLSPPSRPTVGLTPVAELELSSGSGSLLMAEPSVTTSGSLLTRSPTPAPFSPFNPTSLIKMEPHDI
# ELF1, sequence (P32519 whole entry): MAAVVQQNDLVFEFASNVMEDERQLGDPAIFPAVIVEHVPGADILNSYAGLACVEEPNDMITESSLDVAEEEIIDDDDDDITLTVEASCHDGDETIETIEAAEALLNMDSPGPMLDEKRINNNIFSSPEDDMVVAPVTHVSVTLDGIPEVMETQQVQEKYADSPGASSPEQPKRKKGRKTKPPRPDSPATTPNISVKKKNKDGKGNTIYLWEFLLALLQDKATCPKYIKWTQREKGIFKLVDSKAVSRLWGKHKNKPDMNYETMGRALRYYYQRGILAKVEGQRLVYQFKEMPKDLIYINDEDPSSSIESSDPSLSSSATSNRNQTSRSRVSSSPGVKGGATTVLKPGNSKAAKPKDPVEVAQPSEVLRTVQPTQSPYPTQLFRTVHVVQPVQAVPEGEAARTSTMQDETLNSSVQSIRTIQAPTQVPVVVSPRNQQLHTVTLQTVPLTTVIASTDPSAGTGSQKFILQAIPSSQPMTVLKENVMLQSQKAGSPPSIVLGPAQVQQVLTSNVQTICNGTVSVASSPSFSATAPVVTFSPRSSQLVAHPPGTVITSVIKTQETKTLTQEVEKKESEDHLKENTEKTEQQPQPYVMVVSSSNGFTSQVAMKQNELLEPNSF
# HSF1, sequence (Q00613 whole entry): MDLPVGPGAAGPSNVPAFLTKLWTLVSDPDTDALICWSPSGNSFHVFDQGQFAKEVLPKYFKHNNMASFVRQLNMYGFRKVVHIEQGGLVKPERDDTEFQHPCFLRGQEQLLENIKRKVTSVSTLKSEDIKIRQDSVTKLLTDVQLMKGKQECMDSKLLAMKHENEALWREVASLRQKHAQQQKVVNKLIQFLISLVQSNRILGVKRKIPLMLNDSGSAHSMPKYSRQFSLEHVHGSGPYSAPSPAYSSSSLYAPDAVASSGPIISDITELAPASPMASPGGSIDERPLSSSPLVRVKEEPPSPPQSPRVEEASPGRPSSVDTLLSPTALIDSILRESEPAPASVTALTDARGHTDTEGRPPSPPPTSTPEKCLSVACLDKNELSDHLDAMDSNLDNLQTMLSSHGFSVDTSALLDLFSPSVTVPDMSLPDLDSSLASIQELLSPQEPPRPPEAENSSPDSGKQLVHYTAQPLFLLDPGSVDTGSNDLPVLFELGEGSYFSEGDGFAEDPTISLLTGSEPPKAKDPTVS
# SPIB, sequence (Q01892 whole entry): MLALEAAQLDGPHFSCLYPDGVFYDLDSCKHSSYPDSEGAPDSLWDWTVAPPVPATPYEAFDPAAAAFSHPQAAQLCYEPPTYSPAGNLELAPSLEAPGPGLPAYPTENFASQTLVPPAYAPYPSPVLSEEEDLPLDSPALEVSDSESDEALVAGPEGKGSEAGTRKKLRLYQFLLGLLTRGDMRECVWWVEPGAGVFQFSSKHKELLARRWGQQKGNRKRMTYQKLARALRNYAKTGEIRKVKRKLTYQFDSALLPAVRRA
# ETV1, sequence (P50549 whole entry): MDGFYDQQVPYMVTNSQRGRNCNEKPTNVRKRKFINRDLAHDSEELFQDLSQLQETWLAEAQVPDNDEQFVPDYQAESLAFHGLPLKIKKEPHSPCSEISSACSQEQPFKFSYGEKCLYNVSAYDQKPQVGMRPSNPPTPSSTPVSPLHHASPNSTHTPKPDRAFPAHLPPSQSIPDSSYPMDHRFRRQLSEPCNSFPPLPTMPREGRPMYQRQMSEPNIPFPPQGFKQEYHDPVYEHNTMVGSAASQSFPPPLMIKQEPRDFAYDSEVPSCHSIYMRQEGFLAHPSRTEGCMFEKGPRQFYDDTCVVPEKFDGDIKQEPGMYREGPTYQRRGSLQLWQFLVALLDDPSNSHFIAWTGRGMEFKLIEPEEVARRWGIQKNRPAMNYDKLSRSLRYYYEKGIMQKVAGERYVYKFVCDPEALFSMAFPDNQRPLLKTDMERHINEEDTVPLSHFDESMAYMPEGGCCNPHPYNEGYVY
# ETV5, sequence (P41161 whole entry): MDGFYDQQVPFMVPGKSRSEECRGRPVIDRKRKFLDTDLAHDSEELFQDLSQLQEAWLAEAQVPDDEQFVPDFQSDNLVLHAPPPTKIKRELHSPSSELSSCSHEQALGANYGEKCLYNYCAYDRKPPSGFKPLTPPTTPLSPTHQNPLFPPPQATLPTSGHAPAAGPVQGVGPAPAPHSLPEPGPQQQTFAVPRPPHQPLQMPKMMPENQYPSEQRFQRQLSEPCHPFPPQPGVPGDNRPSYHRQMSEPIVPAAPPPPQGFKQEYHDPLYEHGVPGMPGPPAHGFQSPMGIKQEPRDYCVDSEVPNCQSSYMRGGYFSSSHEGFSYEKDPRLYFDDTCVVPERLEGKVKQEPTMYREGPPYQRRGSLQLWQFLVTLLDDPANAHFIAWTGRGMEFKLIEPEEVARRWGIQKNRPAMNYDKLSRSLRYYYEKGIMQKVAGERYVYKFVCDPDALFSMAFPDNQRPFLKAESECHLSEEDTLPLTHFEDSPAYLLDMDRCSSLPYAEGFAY
sequence,measurement,setting,value
TTTTAT,binding signal,FLI1,"1.4 fold enrichment (6-mer frequency, TF over GST control)"
same,binding signal,ELK1,"1.16 fold enrichment (6-mer frequency, TF over GST control)"
same,binding signal,GABPA,"1.42 fold enrichment (6-mer frequency, TF over GST control)"
same,binding signal,ERG,"1.3 fold enrichment (6-mer frequency, TF over GST control)"
same,binding signal,ELF1,"1.17 fold enrichment (6-mer frequency, TF over GST control)"
same,binding signal,EHF,"1.44 fold enrichment (6-mer frequency, TF over GST control)"
same,binding signal,SPI1,"1.44 fold enrichment (6-mer frequency, TF over GST control)"
same,binding signal,SPIB,"1.37 fold enrichment (6-mer frequency, TF over GST control)"
same,binding signal,ELK3,"1.34 fold enrichment (6-mer frequency, TF over GST control)"
same,binding signal,FEV,"1.32 fold enrichment (6-mer frequency, TF over GST control)"
same,binding signal,ETV5,"1.26 fold enrichment (6-mer frequency, TF over GST control)"
same,binding signal,HSF1,"1.46 fold enrichment (6-mer frequency, TF over GST control)"
same,binding signal,SPIC,"1.39 fold enrichment (6-mer frequency, TF over GST control)"
same,binding signal,ELF4,"1.4 fold enrichment (6-mer frequency, TF over GST control)"
same,binding signal,ELK4,"1.26 fold enrichment (6-mer frequency, TF over GST control)"
same,binding signal,ETV2,"1.36 fold enrichment (6-mer frequency, TF over GST control)"
same,binding signal,ELF3,"1.32 fold enrichment (6-mer frequency, TF over GST control)"
same,binding signal,CRX,"1.77 fold enrichment (6-mer frequency, TF over GST control)"
same,binding signal,ETV1,"1.3 fold enrichment (6-mer frequency, TF over GST control)"
